# The full data set covers some 8,800 targets. This sample favours those with a hit. About 0.5% of all pairs of compound and target were hits. A number with no mark means an inactive call.
# How the values were obtained:
# Assay in all cases: log2 fold change, soluble protein after heating vs DMSO (PISA); higher = thermal stabilisation; K562 lysate, 10 uM; active = over 0.2 and 3.5 SD of the protein, either way, in both replicates (recomputed)
# erlotinib = compound: C#Cc1cccc(Nc2ncnc3cc(OCCOC)c(OCCOC)cc23)c1 [erlotinib]
# Method in brief: (§1)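 The values are log-two fold changes in thermal stability compared with solvent controls and come from duplicates. They were obtained by TMTpro 16plex LC-MS/MS, with channel sums equalised, on the supernatant after 21,000xg for 90 min. That supernatant came from crude K562 extract at 1 mg/mL protein treated with 10 μM compound for 30 min, heated for 3 min across 48°C-58°C, pooled and brought to 0.5% NP-40 at 4°C.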
# [1] = compound: C/C(=N\NC(=O)C1=CC(=CC=C1)S(=O)(=O)N2CCOCC2)/C3=C(C=CC(=C3)Cl)O
# Method in brief: as §1
# [2] = compound: C1=CC(=CC=C1C2=NC3=C(N2)C=C(C=C3)C(=O)N)OC4=CC=C(C=C4)Cl
# Method in brief: as §1
# [3] = compound: C1=CC2=C(C=CC(=C2)/C=C\3/C(=O)NC(=NCC4=CC=CS4)S3)N=C1
# Method in brief: as §1
# [4] = compound: C1=CC2=NC=CN=C2C=C1/C=C/3\C(=O)NC(=O)S3
# Method in brief: as §1
# [5] = compound: C1=CC=C(C=C1)C2=NC(=C(N2)C3=CC=NC=C3)C4=CC(=C(C=C4)Cl)O
# Method in brief: as §1
# [6] = compound: C1=CC=C2C(=C1)C3=NNC4=CC=CC(=C43)C2=O
# Method in brief: as §1
# [7] = compound: C1CCN(C1)C(=O)NC2=CC=CC(=C2)NC3=NC=C(C(=N3)NCCC4=CN=CN4)Br
# Method in brief: as §1
# [8] = compound: C1CN(CCC1(CC2=CC=C(C=C2)Cl)N)C3=NC=NC4=C3C=CN4
# Method in brief: as §1
# IRAK-1-4 Inhibitor I = compound: C1COCCN1CCN2C3=CC=CC=C3N=C2NC(=O)C4=CC(=CC=C4)[N+](=O)[O-] [IRAK-1-4 Inhibitor I]
# Method in brief: as §1
# ibrutinib = compound: C=CC(=O)N1CCC[C@@H](n2nc(-c3ccc(Oc4ccccc4)cc3)c3c(N)ncnc32)C1 [ibrutinib]
# Method in brief: as §1
# [9] = compound: CC(=O)c1cnc2ccc(-c3cc(Cl)c(O)c(Cl)c3)nc2c1N[C@H]1CC[C@H](CN(C)C)CC1
# Method in brief: as §1
# ralimetinib = compound: CC(C)(C)Cn1c(N)nc2ccc(-c3[nH]c(C(C)(C)C)nc3-c3ccc(F)cc3)nc21 [ralimetinib]
# Method in brief: as §1
# [10] = compound: CC(C)(O)CC(=O)NCCn1ccc2ncnc(Nc3ccc(Oc4cccc(C(F)(F)F)c4)c(Cl)c3)c21
# Method in brief: as §1
# [11] = compound: CC(C)C1=C2N=C(C=C(N2N=C1)NCC3=CC=CC=C3)NCCCCCCN
# Method in brief: as §1
# [12] = compound: CC1=C(C(CC(=O)N1)C2=CC=C(C=C2)C(F)(F)F)C(=O)NC3=C(C=C4C(=C3)C=NN4)F
# Method in brief: as §1
# [13] = compound: CC1=C(C2=C(C=C1)C(=O)C3=CC=CC=C3N2CCCN)C
# Method in brief: as §1
# [14] = compound: CC1=C(C=C(C=C1)NC(=O)C2=CC(=CC=C2)C(C)(C)C#N)NC3=CC4=C(C=C3)N=CN(C4=O)C
# Method in brief: as §1
# [15] = compound: CC1=C(C=C(C=C1)NC(=O)C2=CC(=CC=C2)N(C)C)NC(=O)C3=CC=C(C=C3)O
# Method in brief: as §1
# [16] = compound: CC1=CC=C(C=C1)SC2=C3C=C(SC3=CN=C2)C(=O)N
# Method in brief: as §1
# Chain of UniProt Q6EEV4 (Q6EEV4 whole entry, looked up): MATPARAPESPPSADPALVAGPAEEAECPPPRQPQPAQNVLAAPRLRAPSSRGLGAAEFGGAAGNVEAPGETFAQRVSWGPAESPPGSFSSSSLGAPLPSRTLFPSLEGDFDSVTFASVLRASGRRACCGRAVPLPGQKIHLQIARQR
# Chain of UniProt O14668 (O14668 whole entry, looked up): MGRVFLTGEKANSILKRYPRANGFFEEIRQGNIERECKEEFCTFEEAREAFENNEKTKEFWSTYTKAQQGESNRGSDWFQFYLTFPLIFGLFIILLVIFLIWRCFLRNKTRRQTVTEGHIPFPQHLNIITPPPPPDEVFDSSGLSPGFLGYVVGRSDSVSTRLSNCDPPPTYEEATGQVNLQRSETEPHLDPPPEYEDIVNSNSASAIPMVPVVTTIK
# Chain of UniProt P78356 (P78356 whole entry, looked up): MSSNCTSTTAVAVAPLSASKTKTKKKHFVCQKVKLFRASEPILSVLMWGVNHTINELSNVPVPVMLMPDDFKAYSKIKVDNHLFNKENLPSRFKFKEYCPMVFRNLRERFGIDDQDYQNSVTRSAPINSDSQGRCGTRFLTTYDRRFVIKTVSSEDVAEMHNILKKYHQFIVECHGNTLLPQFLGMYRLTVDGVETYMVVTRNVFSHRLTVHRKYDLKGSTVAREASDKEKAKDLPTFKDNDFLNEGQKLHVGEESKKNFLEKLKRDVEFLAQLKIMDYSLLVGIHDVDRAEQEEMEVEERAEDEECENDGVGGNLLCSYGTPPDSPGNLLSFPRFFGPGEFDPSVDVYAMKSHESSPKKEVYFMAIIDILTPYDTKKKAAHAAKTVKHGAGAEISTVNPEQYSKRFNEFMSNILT
# Chain of UniProt Q16378 (Q16378 whole entry, looked up): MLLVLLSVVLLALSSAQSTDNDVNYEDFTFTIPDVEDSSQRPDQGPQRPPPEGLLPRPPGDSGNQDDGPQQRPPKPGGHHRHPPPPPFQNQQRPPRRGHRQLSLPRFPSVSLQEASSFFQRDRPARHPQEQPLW
# Chain of UniProt Q8TCG2 (Q8TCG2 whole entry, looked up): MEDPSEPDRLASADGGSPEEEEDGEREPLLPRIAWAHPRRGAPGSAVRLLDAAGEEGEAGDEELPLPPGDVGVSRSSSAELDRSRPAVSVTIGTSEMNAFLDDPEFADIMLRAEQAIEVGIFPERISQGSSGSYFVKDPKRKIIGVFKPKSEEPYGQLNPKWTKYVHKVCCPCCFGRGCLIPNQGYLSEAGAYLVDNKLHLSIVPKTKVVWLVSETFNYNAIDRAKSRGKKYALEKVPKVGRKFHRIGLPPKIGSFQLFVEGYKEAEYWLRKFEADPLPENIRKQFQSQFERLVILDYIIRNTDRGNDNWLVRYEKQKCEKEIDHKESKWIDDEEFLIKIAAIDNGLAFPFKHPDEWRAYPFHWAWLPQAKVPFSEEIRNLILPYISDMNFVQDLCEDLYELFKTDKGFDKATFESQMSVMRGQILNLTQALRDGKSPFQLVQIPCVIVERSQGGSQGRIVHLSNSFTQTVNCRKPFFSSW
# Chain of UniProt Q9BZL6 (Q9BZL6 whole entry, looked up): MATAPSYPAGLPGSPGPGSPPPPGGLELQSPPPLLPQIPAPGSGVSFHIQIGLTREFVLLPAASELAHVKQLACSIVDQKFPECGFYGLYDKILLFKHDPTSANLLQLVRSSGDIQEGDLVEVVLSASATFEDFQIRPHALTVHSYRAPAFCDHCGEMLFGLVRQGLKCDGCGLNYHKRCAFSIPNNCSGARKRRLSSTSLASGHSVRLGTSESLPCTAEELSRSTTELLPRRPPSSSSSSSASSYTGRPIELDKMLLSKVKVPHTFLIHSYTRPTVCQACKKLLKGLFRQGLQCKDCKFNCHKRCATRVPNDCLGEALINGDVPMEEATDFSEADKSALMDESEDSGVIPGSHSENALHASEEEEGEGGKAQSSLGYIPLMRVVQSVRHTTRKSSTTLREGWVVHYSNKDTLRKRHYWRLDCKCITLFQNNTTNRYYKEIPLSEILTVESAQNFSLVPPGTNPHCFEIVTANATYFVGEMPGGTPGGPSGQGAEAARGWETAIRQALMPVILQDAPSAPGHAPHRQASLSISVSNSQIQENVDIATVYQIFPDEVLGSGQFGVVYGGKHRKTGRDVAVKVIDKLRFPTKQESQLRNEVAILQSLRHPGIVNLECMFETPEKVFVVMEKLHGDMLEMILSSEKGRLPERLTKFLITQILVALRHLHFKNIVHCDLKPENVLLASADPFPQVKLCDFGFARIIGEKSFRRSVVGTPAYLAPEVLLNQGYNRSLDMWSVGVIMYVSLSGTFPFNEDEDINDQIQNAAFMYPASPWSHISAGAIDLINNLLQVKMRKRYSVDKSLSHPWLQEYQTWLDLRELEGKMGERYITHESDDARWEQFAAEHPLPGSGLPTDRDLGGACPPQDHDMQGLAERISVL
# Chain of UniProt Q9BSG0 (Q9BSG0 whole entry, looked up): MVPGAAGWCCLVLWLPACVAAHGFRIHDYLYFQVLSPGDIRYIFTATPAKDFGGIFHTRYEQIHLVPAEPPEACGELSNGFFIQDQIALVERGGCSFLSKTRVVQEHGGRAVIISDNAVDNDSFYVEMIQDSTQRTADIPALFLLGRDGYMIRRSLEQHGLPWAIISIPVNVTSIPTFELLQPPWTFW
# Chain of UniProt P48736 (P48736 whole entry, looked up): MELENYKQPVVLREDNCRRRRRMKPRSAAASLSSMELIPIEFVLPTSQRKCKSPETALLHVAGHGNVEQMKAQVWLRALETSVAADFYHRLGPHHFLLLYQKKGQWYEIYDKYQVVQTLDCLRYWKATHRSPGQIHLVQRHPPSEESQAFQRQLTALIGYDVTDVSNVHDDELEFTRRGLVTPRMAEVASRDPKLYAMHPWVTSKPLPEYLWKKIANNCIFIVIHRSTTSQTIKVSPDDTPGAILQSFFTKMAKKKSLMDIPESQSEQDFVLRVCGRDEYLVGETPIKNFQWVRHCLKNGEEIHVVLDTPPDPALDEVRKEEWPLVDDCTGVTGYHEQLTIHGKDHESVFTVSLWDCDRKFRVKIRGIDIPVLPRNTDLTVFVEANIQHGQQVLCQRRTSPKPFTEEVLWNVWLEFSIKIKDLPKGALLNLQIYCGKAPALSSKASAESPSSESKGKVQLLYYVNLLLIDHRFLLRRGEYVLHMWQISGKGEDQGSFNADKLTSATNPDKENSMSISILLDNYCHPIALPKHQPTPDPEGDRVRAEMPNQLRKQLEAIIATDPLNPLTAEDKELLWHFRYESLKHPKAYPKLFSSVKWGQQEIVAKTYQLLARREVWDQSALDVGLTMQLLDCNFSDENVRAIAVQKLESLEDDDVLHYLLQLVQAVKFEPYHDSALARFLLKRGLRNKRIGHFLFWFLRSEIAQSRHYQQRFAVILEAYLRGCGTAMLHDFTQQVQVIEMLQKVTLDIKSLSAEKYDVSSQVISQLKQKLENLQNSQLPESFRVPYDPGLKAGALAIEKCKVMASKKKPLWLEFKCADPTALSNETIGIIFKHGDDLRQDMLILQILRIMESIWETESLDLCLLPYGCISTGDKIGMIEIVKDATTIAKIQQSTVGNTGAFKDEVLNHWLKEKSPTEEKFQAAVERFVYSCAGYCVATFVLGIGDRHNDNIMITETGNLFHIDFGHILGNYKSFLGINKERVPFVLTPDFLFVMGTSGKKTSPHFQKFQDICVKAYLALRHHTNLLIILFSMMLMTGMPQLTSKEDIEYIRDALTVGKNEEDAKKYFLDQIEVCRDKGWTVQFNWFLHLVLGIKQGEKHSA
# Chain of UniProt Q4G0T1 (Q4G0T1 whole entry, looked up): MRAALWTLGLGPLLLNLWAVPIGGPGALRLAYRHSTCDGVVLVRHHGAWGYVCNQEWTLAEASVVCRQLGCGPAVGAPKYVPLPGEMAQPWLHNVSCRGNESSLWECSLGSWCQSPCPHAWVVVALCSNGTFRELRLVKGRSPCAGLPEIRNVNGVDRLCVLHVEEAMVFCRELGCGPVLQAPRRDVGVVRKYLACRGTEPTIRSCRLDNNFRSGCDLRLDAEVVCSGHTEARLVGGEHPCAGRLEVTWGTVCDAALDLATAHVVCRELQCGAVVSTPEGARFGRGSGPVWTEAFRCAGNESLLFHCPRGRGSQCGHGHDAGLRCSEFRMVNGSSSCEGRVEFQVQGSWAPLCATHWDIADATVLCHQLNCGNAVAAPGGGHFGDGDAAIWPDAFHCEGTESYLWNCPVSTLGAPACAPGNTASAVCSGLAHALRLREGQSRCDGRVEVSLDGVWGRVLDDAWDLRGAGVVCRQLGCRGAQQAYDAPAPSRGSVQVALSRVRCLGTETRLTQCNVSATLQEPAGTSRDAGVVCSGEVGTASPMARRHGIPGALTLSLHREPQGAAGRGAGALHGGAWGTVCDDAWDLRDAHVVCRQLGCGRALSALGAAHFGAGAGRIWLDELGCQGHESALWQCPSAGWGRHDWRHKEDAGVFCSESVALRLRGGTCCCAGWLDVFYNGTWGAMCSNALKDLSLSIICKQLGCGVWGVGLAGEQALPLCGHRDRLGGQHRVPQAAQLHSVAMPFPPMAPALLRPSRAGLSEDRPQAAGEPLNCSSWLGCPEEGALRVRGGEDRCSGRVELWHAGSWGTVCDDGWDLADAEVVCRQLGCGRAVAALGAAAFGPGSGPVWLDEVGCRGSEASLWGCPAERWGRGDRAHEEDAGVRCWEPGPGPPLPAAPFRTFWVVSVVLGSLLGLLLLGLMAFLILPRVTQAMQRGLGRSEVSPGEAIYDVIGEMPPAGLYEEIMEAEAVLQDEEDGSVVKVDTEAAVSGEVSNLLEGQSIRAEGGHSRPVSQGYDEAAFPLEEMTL
# Chain of UniProt Q03393 (Q03393 whole entry, looked up): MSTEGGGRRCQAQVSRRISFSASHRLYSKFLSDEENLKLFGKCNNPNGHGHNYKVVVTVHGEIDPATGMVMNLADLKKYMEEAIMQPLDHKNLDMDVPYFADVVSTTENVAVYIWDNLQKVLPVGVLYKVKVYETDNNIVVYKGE
# Chain of UniProt O60927 (O60927 whole entry, looked up): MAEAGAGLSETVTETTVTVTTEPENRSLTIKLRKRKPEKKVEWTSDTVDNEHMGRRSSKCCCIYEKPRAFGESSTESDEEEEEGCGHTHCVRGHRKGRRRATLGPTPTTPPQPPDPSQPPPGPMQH
Target,log2 fold change (erlotinib),log2 fold change [1],log2 fold change [2],log2 fold change [3],log2 fold change [4],log2 fold change [5],log2 fold change [6],log2 fold change [7],log2 fold change [8],log2 fold change (IRAK-1-4 Inhibitor I),log2 fold change (ibrutinib),log2 fold change [9],log2 fold change (ralimetinib),log2 fold change [10],log2 fold change [11],log2 fold change [12],log2 fold change [13],log2 fold change [14],log2 fold change [15],log2 fold change [16]
PTS (UniProt Q03393),-0.018,-0.112,-0.018,0.034,0.001,0.074,-0.023,-0.069,0.002,0.028,0.213,0.015,0.021,-0.027,-0.041,-0.117,-0.102,0.034,-0.013,-0.017
PIP4K2B (UniProt P78356),0.038,-0.193,-0.021,0.012,0.096,0.067,0.013,0.032,-0.02,-0.019,-0.002,0.043,0.016,0.023,-0.032,-0.043,-0.022,0.087,-0.044,-0.031
PIK3CB (UniProt P42338),-0.024,-0.014,-0.045,0.159,0.412,0.019,0.095,0.002,0.052,0.037,-0.009,0.388,-0.011,-0.005,-0.076,-0.003,0.035,-0.012,0.056,0.018
PRKCD (UniProt Q05655),-0.041,0.016,-0.035,-0.047,-0.01,0.006,-0.023,-0.069,0.019,0.013,0.021,0.162,0.01,-0.005,0.006,0.027,-0.012,-0.004,0.038,0.04
PRKD2 isoform 3 (UniProt Q9BZL6),0.085,-0.047,0.031,-0.112,0.028,0.014,-0.037,-0.175,-0.009,0.021,0.026,-0.065,0.019,-0.122,0.045,0.04,-0.111,-0.034,0.046,0.007
PI4K2B (UniProt Q8TCG2),0.023,0.035,-0.041,-0.089,-0.002,-0.047,0.009,-0.07,0.136,0.026,-0.028,0.04,0.103,0.069,-0.063,-0.075,-0.005,-0.082,0.001,0.005
NA (UniProt Q4G0T1),-0.178,–,0.348 (active),–,–,0.017,–,–,–,0.002,–,–,0.016,-0.096,-0.119,–,-0.061,-0.158,-0.151,–
PTMA isoform 2 (UniProt P06454),–,–,–,–,0.015,–,–,–,–,–,-0.053,–,–,–,–,–,–,–,–,–
PRR4 (UniProt Q16378),-0.097,1.59,-0.193,-0.167,–,-0.11,-0.484,-0.127,1.09,-0.048,–,-0.009,-0.188,0.305,1.86,1.73,–,–,0.1,-0.23
PRRG1 (UniProt O14668),–,–,–,–,–,-0.006,–,–,–,0.06,–,–,0.081,0.072,–,–,–,–,-0.033,–
PRG4 (UniProt Q92954),–,–,–,–,-0.296,-0.027,–,–,–,0.057,0.267,-0.002,0.037,-0.109,–,-0.091,-0.029,-0.027,0.035,0.034
POLR2M (UniProt Q6EEV4),0.011,0.164,-0.025,-0.031,-0.045,–,-0.111,0.052,-0.01,–,0.005,-0.07,–,–,-0.109,–,0.007,0.157,–,0.078
PIK3CD (UniProt O00329),-0.014,-0.162,-0.095,0.034,0.091,-0.031,0.098,–,–,0.109,-0.14,0.222,-0.017,-0.123,-0.12,0.021,-0.032,0.04,0.098,-0.056
PHOSPHO2 (UniProt C9JD35),–,–,–,–,–,–,–,0.069,-0.21,–,–,–,–,–,–,–,–,0.09,–,–
PTK2 isoform 2 (UniProt Q05397),0.002,–,0.006,–,-0.114,–,–,0.193,-0.016,–,0.173,-0.047,–,–,-0.002,–,-0.138,–,–,-0.053
PIK3CG (UniProt P48736),0.045,0,-0.011,0.045,–,-0.047,-0.005,0,0.003,-0.011,-0.017,–,0.02,-0.047,-0.027,-0.054,-0.071,-0.025,0.01,–
PPP1R11 (UniProt O60927),-0.046,–,0.015,–,0.01,0.004,–,0,-0.03,0.132,-0.037,0.058,0.062,-0.021,-0.024,0.1,0.052,0.059,-0.037,-0.01
PPME1 (UniProt Q9Y570),0.129,–,0.003,–,-0.09,–,–,-0.025,-0.033,–,-0.038,-0.072,–,–,-0.238,–,-0.018,–,–,-0.077
PNPLA4 (UniProt P41247),–,0.064,–,0.1,–,0.051,0.1,0.086,0.09,-0.001,–,–,0.14,-0.099,–,–,-0.116,-0.052,0.046,–
PRADC1 (UniProt Q9BSG0),-0.016,–,0.027,–,0.018,0,–,–,–,0.017,0.026,-0.395,-0.023,0.041,-0.125,0.026,-0.009,0.072,0.008,-0.023
